{"source": "the supplement of paper PMC9950053", "note": "Structures can show the parent of a compound that is named as a salt."}
{"tested_on": "Danio rerio larvae (5 dpf)", "experiment": "1-h baseline activity (% time moving, periods 1-6) minus DMSO control (percentage points); higher = more locomotor activity than DMSO larvae", "details": "10 µM; exposure time: 3 h pre-incubation + 3 h imaging", "description": "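Wild-type 5 dpf zebrafish larvae (n=48 per drug, 96-well plates, 28.5 °C) were exposed to Tocris FDA-approved library compounds at 10 µM (0.1% DMSO) for 3 h before and 3 h during imaging. Images were taken every 6 s during visual (moving coloured lines) and acoustic stimuli, and larvae were tracked with the DeepLabCut-based Z-LaP Tracker. Each behavioural measure is the treated-group mean minus the DMSO vehicle control mean (n=844), in percentage points. This mapping covers compounds with 4-character plate codes.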"}
{"molecule": "C[C@]12CCC(=O)C=C1CC[C@@H]1[C@@H]2[C@@H](O)C[C@@]2(C)[C@H]1CC[C@]2(O)C(=O)CO", "note": "[Hydrocortisone]", "1-h baseline activity": 1.95}
{"molecule": "COc1cccc2c1C(=O)c1c(O)c3c(c(O)c1C2=O)C[C@@](O)(C(=O)CO)C[C@@H]3O[C@H]1C[C@H](N)[C@H](O)[C@H](C)O1", "note": "[Doxorubicin hydrochloride]", "1-h baseline activity": -7.23}
{"molecule": "Cc1cccc(C)c1OCC(C)N", "note": "(stereo not given) [Mexiletine hydrochloride]", "1-h baseline activity": 3.37}
{"molecule": "CC(C)n1c(/C=C/C(O)CC(O)CC(=O)O)c(-c2ccc(F)cc2)c2ccccc21", "note": "(stereo not given) [Fluvastatin sodium]", "1-h baseline activity": -0.765}
{"molecule": "CCOC(=O)[C@H](CCc1ccccc1)N[C@H]1CCc2ccccc2N(CC(=O)O)C1=O", "note": "[Benazepril hydrochloride]", "1-h baseline activity": 0.149}
{"molecule": "Cc1ccc(N(CC2=NCCN2)c2cccc(O)c2)cc1", "note": "[Phentolamine Mesylate]", "1-h baseline activity": 7.71}
{"molecule": "CCOc1nc2cccc(C(=O)O)c2n1Cc1ccc(-c2ccccc2-c2nnn[nH]2)cc1", "note": "[Candesartan]", "1-h baseline activity": 2.98}
{"molecule": "Nc1ccn([C@@H]2O[C@H](CO)[C@@H](O)C2(F)F)c(=O)n1", "note": "[Gemcitabine hydrochloride]", "1-h baseline activity": -7.23}
{"molecule": "O=C1CCc2cc(OCCCCc3nnnn3C3CCCCC3)ccc2N1", "note": "[Cilostazol]", "1-h baseline activity": 10}
{"molecule": "Cc1ccsc1C(=CCCN1CCC[C@@H](C(=O)O)C1)c1sccc1C", "note": "[Tiagabine hydrochloride]", "1-h baseline activity": 7.89}
{"molecule": "CC[C@H](C)C(=O)O[C@H]1C[C@@H](C)C=C2C=C[C@H](C)[C@H](CC[C@@H]3C[C@@H](O)CC(=O)O3)[C@H]21", "note": "[Lovastatin]", "1-h baseline activity": -3.77}
{"molecule": "CN(C)CCC[C@@]1(c2ccc(F)cc2)OCc2cc(C#N)ccc21", "note": "[Escitalopram oxalate]", "1-h baseline activity": -24.4}
{"molecule": "CC(=O)O[C@]1(C(C)=O)CC[C@H]2[C@@H]3C=C(C)C4=CC(=O)CC[C@]4(C)[C@H]3CC[C@@]21C", "note": "[Megestrol Acetate]", "1-h baseline activity": -13.7}
{"molecule": "CN1CC(=O)N2[C@H](c3ccc4c(c3)OCO4)c3[nH]c4ccccc4c3C[C@@H]2C1=O", "note": "[Tadalafil]", "1-h baseline activity": 10.9}
{"molecule": "COc1cc2nc(N3CCN(C(=O)c4ccco4)CC3)nc(N)c2cc1OC", "note": "[Prazosin hydrochloride]", "1-h baseline activity": -4.14}
{"molecule": "Nc1ncn([C@@H]2O[C@H](CO)[C@@H](O)[C@H]2O)c(=O)n1", "note": "[5-Azacytidine]", "1-h baseline activity": 2.7}
{"molecule": "CCCN(CCc1cccs1)[C@H]1CCc2c(O)cccc2C1", "note": "[Rotigotine hydrochloride]", "1-h baseline activity": -27}
{"molecule": "C[C@@H](O[C@H]1OCCN(Cc2n[nH]c(=O)[nH]2)[C@H]1c1ccc(F)cc1)c1cc(C(F)(F)F)cc(C(F)(F)F)c1", "note": "[Aprepitant]", "1-h baseline activity": -8.77}
{"molecule": "CC(C)c1nc(CN(C)C(=O)N[C@H](C(=O)N[C@@H](Cc2ccccc2)C[C@H](O)[C@H](Cc2ccccc2)NC(=O)OCc2cncs2)C(C)C)cs1", "note": "[Ritonavir]", "1-h baseline activity": -4.53}
{"molecule": "C=C1[C@H](CO)[C@@H](O)C[C@@H]1n1cnc2c(=O)[nH]c(N)nc21", "note": "[Entecavir]", "1-h baseline activity": -2.24}
{"molecule": "CCOC(=O)N1CCC(=C2c3ccc(Cl)cc3CCc3cccnc32)CC1", "note": "[Loratidine]", "1-h baseline activity": -19.4}
{"molecule": "CC(C)CN(C[C@@H](O)[C@H](Cc1ccccc1)NC(=O)O[C@H]1CO[C@H]2OCC[C@H]21)S(=O)(=O)c1ccc(N)cc1", "note": "[Darunavir]", "1-h baseline activity": 10.3}
{"molecule": "CN(C)CC/C=C1/c2ccccc2COc2ccc(CC(=O)O)cc21", "note": "[Olopatadine hydrochloride]", "1-h baseline activity": -0.564}
{"molecule": "CCC(C)(C)C(=O)O[C@H]1C[C@@H](C)C=C2C=C[C@H](C)[C@H](CC[C@@H]3C[C@@H](O)CC(=O)O3)[C@H]21", "note": "[Simvastatin]", "1-h baseline activity": 6.15}
{"molecule": "O=C(Nc1c(Cl)cncc1Cl)c1ccc(OC(F)F)c(OCC2CC2)c1", "note": "[Roflumilast]", "1-h baseline activity": -15.9}
{"molecule": "CN(CCOc1ccc(NS(C)(=O)=O)cc1)CCc1ccc(NS(C)(=O)=O)cc1", "note": "[Dofetilide]", "1-h baseline activity": -0.169}
{"molecule": "C=CC(=O)N1CCC[C@@H](n2nc(-c3ccc(Oc4ccccc4)cc3)c3c(N)ncnc32)C1", "note": "[Ibrutinib]", "1-h baseline activity": -7.48}
{"molecule": "CCOC(=O)c1ncn2c1CN(C)C(=O)c1cc(F)ccc1-2", "note": "[Flumazenil]", "1-h baseline activity": 1.03}
{"molecule": "CCCN(CCC)S(=O)(=O)c1ccc(C(=O)O)cc1", "note": "[Probenecid]", "1-h baseline activity": -2.34}
{"molecule": "COc1cc(Nc2c(C#N)cnc3cc(OCCCN4CCN(C)CC4)c(OC)cc23)c(Cl)cc1Cl", "note": "[Bosutinib]", "1-h baseline activity": -17.1}
{"molecule": "Brc1c(NC2=NCCN2)ccc2nccnc12", "1-h baseline activity": -17.8}
{"molecule": "NS(=O)(=O)Cc1noc2ccccc12", "note": "[Zonisamide]", "1-h baseline activity": 2.49}
{"molecule": "Cc1ccccc1C(=O)Nc1ccc(C(=O)N2CCCC(O)c3cc(Cl)ccc32)c(C)c1", "note": "(stereo not given) [Tolvaptan]", "1-h baseline activity": 0.214}
{"molecule": "CC(C)Nc1cccnc1N1CCN(C(=O)c2cc3cc(NS(C)(=O)=O)ccc3[nH]2)CC1", "note": "[Delavirdine mesylate]", "1-h baseline activity": -4.01}
{"molecule": "N[C@@H]1[C@H]2CN(c3nc4c(cc3F)c(=O)c(C(=O)O)cn4-c3ccc(F)cc3F)C[C@@H]12", "note": "[Trovafloxacin mesylate]", "1-h baseline activity": 4.29}
{"molecule": "CCN(CC)CCNC(=O)c1c(C)[nH]c(/C=C2\\C(=O)Nc3ccc(F)cc32)c1C", "note": "[Sunitinib malate]", "1-h baseline activity": -14}
{"molecule": "CN1CCN(CCCN2c3ccccc3Sc3ccc(Cl)cc32)CC1", "note": "[Prochlorperazine dimaleate]", "1-h baseline activity": 4.26}
{"molecule": "Cc1ccc(O)c([C@H](CCN(C(C)C)C(C)C)c2ccccc2)c1", "note": "[Tolterodine L-tartrate]", "1-h baseline activity": 0.455}
{"molecule": "CCCCc1nc(Cl)c(CO)n1Cc1ccc(-c2ccccc2-c2nnn[nH]2)cc1", "note": "[Losartan potassium]", "1-h baseline activity": 10.3}
{"molecule": "OCCN(CCO)c1nc(N2CCCCC2)c2nc(N(CCO)CCO)nc(N3CCCCC3)c2n1", "note": "[Dipyridamole]", "1-h baseline activity": -3.7}
